Experimental data: PubChem BioAssay AID1851 (National Center for Advancing Translational Sciences (NCATS), 2009)
About 5,100 (32%) of roughly 16,000 compounds were called active. About 25% were inconclusive and are not listed. This is one part of the list. Unmarked numbers belong to inactive results. The call rests on the fitted dose curve; in most records, active means well fitted curve in the direction sought with a large enough effect; inconclusive means small, poorly fitted or top-dose-only effect, or effect the other way; inactive means no such curve, though single readings can be large or run the other way.

biological target: Cytochrome P450 3A4 (Homo sapiens) (UniProt P08684); assay: Cytochrome panel assay with activity outcomes; conditions: recombinant CYP, pro-luciferin dealkylation, luminescence, p450-cyp3a4; series mostly up to 57.1 µM
Sequence (P08684 whole entry, looked up): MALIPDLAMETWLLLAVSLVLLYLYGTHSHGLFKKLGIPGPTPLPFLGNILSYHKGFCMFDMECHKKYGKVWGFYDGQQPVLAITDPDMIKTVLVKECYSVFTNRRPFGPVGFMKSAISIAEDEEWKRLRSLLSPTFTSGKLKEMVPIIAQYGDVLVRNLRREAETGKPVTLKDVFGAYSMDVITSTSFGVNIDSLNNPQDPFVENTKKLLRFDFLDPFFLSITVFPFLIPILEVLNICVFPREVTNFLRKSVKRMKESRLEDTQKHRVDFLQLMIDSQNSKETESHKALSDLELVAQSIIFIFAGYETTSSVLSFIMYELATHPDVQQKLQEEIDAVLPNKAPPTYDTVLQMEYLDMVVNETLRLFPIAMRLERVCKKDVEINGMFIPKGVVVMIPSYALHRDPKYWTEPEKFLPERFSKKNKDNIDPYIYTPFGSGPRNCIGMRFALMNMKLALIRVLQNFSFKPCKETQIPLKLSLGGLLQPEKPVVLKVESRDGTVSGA
On the % scale 0 is the no-effect control and ±100 the full control effect.

| SMILES | activity, negative = inhibition | AC50 |
| --- | --- | --- |
| Cc1c(CCO)c(=O)n(C)n1C(=O)c1ccc(F)cc1 | – | inactive |
| CCn1c(SCC(=O)NC2CCCc3ccccc32)nnc1-c1cccs1 (configuration not stated) | – | 2.82 µM (active) |
| FC(F)(F)c1ccccc1-c1nccc(NCc2cccs2)n1 | – | 2 µM (active) |
| CC(SCc1cn2cc(Cl)ccc2n1)C(=O)O (configuration not stated) | – | inactive |
| C[C@H](CCC(=O)NCC(=O)O)[C@H]1CC[C@H]2[C@H]3[C@@H](C[C@@H](O)[C@]12C)[C@]1(C)CC[C@H](O)C[C@@H]1C[C@@H]3O | – | inactive |
| COc1ccc(-c2cn3c(C)c(C(=O)NCCN4CCOCC4)sc3n2)cc1 | – | 12.6 µM (active) |
| CC(C)Oc1ccc(C2CC(=O)NC3=C2C(=O)CCC3)cc1 (configuration not stated) | – | inactive |
| COc1ccc(OC)c(C(=O)CN2C(=O)NC(C)(c3ccccc3)C2=O)c1 (configuration not stated) | – | 10 µM (active) |
| CN(Cc1ccccc1)c1nc(-c2ccc([N+](=O)[O-])cc2)nc2ccccc12 | – | 1.12 µM (active) |
| CCCCCCCCCCCCCC(=O)O[C@H](CC(=O)O)C[N+](C)(C)C | – | inactive |
| O=C1N=C(N2CCOCC2)S/C1=C\C=C/c1ccccc1 | – | inactive |
| N#CCSc1nc2cc(C(=O)N3CCCC3)ccc2c(=O)n1Cc1ccccc1 | – | 12.6 µM (active) |
| COC(=O)C1CCN(CC(=O)Nc2sc3c(c2C#N)CCC3)CC1 | – | inactive |
| COc1ccc(-c2nn(-c3ccccc3)cc2/C=N/NC(=O)c2ccc3c(c2)OCO3)cc1 | – | 5.01 µM (active) |
| CC(=O)N=c1sccn1CC(=O)c1ccc([N+](=O)[O-])cc1 | – | 4.47 µM (active) |
| CCc1ccc(OCC(=O)Nc2ccc(-c3nc4ccccc4o3)c(O)c2)cc1 | – | inactive |
| COC(=O)c1cc(NC(=O)N2c3ccccc3Sc3ccccc32)cc(C(=O)OC)c1 | – | 7.94 µM (active) |
| COc1cccc(C(=O)Nc2cc(C(F)(F)F)ccc2Cl)c1 | – | 7.94 µM (active) |
| CC(C)CC(=O)Nc1ccccc1-c1nnn(CC(=O)N2CCc3ccccc3C2)n1 | – | inactive |
| Nc1nc2c(c(=O)[nH]1)CN(c1ccc(S(N)(=O)=O)cc1)CN2 | -4.97% [at 11.4 µM] | – |
| Cc1nc(C(=O)Nc2ccc(Cl)cc2Cl)nn1-c1cc(OC(C)C)c(Cl)cc1Cl | – | inactive |
| COC(=O)N/N=C\C=C\c1ccc2c(c1)OCO2 | – | inactive |
| Cc1c(N(C)C)c(=O)n(-c2ccccc2)n1C | – | inactive |

| SMILES | activity, negative = inhibition | AC50 |
| --- | --- | --- |
| CS(=O)(=O)N1CCC2(CC1)CN(Cc1nccs1)C2 | – | inactive |
| CCn1c(C)nc2cc(C(=O)NNS(=O)(=O)c3ccccc3F)ccc21 | – | inactive |
| C[C@@H]1CCC[C@H](C)N1NC(=O)c1ccc(Cl)c(S(N)(=O)=O)c1 | -15.3% [at 25.6 µM] | – |
| Cc1cc(C)c2nc3c(c([C@H](O)[C@@H]4CCCCN4)c2c1)CC/C3=C/c1ccc(Cl)cc1 | -1.86% [at 11.4 µM] | – |
| Nc1ccc(S(=O)(=O)NCCS(=O)(=O)O)cc1 | -0.993% [at 11.4 µM] | – |
| c1ccc(-c2nnc(SCc3nc4ccccc4[nH]3)n2Cc2ccco2)cc1 | – | 2 µM (active) |
| Cn1cccc1C(=O)N1CCC2(CC1)CN(Cc1cc(C(F)(F)F)cc(C(F)(F)F)c1)C2 | – | inactive |
| COc1ccc(C(C(=O)NC2CCCCC2)N2CCC3(CC2)OCCO3)cc1 (configuration not stated) | – | 4.47 µM (active) |
| Cc1cc(C)c2cc(CN(Cc3nnnn3Cc3ccc(F)cc3)C3CCCC3)c(=O)[nH]c2c1 | – | 10 µM (active) |
| CN(C)CC(O)COc1ccc(C(C)(C)c2ccc(OCC(O)CN(C)C)cc2)cc1 (configuration not stated) | – | inactive |
| COc1cccc(Cn2c(=O)c(-c3cn(C)c4ccccc34)nc3cnc(OC)nc32)c1 | – | 7.94 µM (active) |
| Cc1ccccc1-c1nc(-n2ccnc2)c2ccccc2n1 | – | 0.398 µM (active) |
| CCN(CC(=O)Nc1ccc([N+](=O)[O-])cc1OC)c1ccccc1 | – | 12.6 µM (active) |
| COc1cccc(-c2cc(NCc3cnc(C)cn3)ncn2)c1 | – | 25.1 µM (active) |
| CNCCc1ccccn1 | -3.54% [at 25.6 µM] | – |
| CCOC(=O)N1CCN(C(=O)CN(C)S(=O)(=O)c2ccc3c(c2)C(C)(C)C(=O)N3C)CC1 | – | inactive |
| CCN(CC)CCCNC(=O)C1CCC(=O)N(c2ccc(OC)cc2)C1c1ccc(F)cc1 (configuration not stated) | – | 15.8 µM (active) |
| CNc1nc(-c2cccc(C#N)c2)nc2ccccc12 | – | 10 µM (active) |
| COc1ccc(NC(=O)c2ccc3c(=O)n(Cc4ccco4)c(=S)[nH]c3c2)c(OC)c1 | – | inactive |
| S=c1nc[nH]c2c1ncn2Cc1ccco1 | -14.9% [at 11.4 µM] | – |
| CC[C@](N)(CCC(=O)O)C(=O)O | – | inactive |
| CCn1cc(C(=O)N/N=C(/C)c2ccc(F)cc2)c(=O)c2cc(F)c(N3CCCC3)cc21 | – | inactive |
| Nc1ccc(S(=O)(=O)NCc2nccs2)cc1 | -10.4% [at 11.4 µM] | – |

| SMILES | activity, negative = inhibition | AC50 |
| --- | --- | --- |
| CN[C@H]1[C@@H](O[C@@H]2[C@H](O[C@@H]3[C@@H](O)[C@@H](O)[C@@H](N=C(N)N)[C@@H](O)[C@@H]3N=C(N)N)O[C@H](C)[C@@]2(O)C=O)O[C@@H](CO)[C@@H](O)[C@H]1O | – | inactive |
| Nc1ccc(C(=O)C[C@H](N)C(=O)O)cc1O | -6.46% [at 11.4 µM] | – |
| COCCn1c(=O)c(-c2cccs2)nc2cnc(N3CCNCC3)nc21 | – | 15.8 µM (active) |
| CN(C)CCN1C(=O)C(O)=C(C(=O)c2cc3ccccc3o2)C1c1ccccn1 (configuration not stated) | – | inactive |
| COc1cc(NC(=S)NC(=O)c2c(OC)cccc2OC)ccc1NC(=O)c1cccs1 | – | 3.16 µM (active) |
| COc1ccc(C(=O)NNC(=O)CSc2nnc(COc3ccc4ccccc4c3)n2C)cc1 | – | 0.501 µM (active) |
| CC(=O)ON(C(C)=O)S(=O)(=O)c1ccc(Cl)cc1 | – | inactive |
| S=c1[nH]nc(CCc2ccccc2)n1Cc1ccccc1 | – | 7.94 µM (active) |
| C[C@H]1COC(=O)[C@H]2CCCN2C(=O)[C@@H](C)COC(=O)[C@H](Cc2ccccc2)NC1=O | -25.7% [at 11.4 µM] | – |
| Cc1cc(Cc2c(C)c(C)c(Cc3cc(C)cc(C(C)(C)C)c3O)c(C)c2C)c(O)c(C(C)(C)C)c1 | 0.196% [at 11.4 µM] | – |
| CC(=O)CSc1nnc(Cc2ccc([N+](=O)[O-])cc2)o1 | 7.56% [at 2.29 µM] | – |
| Cc1cc([N+](=O)[O-])nn1Cc1ccccc1F | – | inactive |
| Cc1ccc(NC(=O)CN2C(=O)N/C(=C/c3ccc(C)o3)C2=O)cc1 | 7.39% [at 2.29 µM] | – |
| O=C(/C=C\c1ccc(O)c(O)c1)O[C@@H]1C[C@](O)(C(=O)O)C[C@@H](O)[C@@H]1O | – | inactive |
| COc1ccc2nc(N)sc2c1 | – | inactive |
| O=S(Cc1ccc(Br)cc1)Cc1nnc(SCc2ccc(Cl)cc2)n1-c1ccccc1 (configuration not stated) | – | 7.08 µM (active) |
| CC(C)=C1C(=O)NN(c2ccc(F)c(Cl)c2)C1=O | -12.4% [at 11.4 µM] | – |
| CCN1CCN(CCCNC(=O)c2cc3cc4ccc(OC)cc4nc3o2)CC1 | – | inactive |
| CCOC(=O)c1nc(N)sc1C(=O)OCC | – | inactive |
| C[C@@H](C(=O)Nc1ccc2ccccc2c1)[C@@H]1C[C@@]1(C)[C@@H](NS(=O)(=O)c1ccc(-c2ccccc2)cc1)c1ccccc1 | – | inactive |
| COc1ccc(CNc2ncncc2-c2ccccc2OC)c(OC)c1 | – | 0.316 µM (active) |
| CCOC(=O)c1c(C)nc2c(c1-c1ccc(OC)cc1)C(=O)CC(C)(C)C2 | – | 10 µM (active) |
| O=C(CSc1nc2ccccc2o1)N1c2ccccc2Sc2ccc(Cl)cc21 | – | 8.91 µM (active) |

| SMILES | activity, negative = inhibition | AC50 |
| --- | --- | --- |
| Nc1ccc(N2CCN(C(=O)c3ccco3)CC2)cc1 | – | inactive |
| CC(C)(C)n1nnnc1C(c1cccnc1)N(Cc1ccccc1)Cc1ccco1 (configuration not stated) | – | 0.794 µM (active) |
| Cc1cccc(CNc2cc(-c3ccoc3)ncn2)c1 | – | 7.94 µM (active) |
| c1ccc(CN2c3ccccc3-c3nc4ccccc4n3C2c2ccccn2)cc1 (configuration not stated) | – | 3.16 µM (active) |
| CCCC[C@@H]1C[C@H]1C(NC(=O)c1ccco1)c1ccc(C(=O)OC)cc1 (some centres not stated) | – | 15.8 µM (active) |
| CCN(CC)c1ccc(NC(=O)c2cccnc2)c(C)c1 | 1.22% [at 2.29 µM] | – |
| CCCNC(=O)c1c(C)cc(=O)oc1C | – | inactive |
| Clc1ccc(-c2nnc(-c3ccco3)o2)cc1 | 1.16% [at 11.4 µM] | – |
| CCCN1C(=O)C2(/C(=C(\O)c3ccc4c(c3)OCCO4)C(=O)C(=O)N2CCCOC)c2ccccc21 (configuration not stated) | – | inactive |
| Cc1cc(NC(=O)c2cc(C(C)C)on2)no1 | – | inactive |
| C=C(CC1([C@@H](NP(=O)(c2ccccc2)c2ccccc2)[C@H]2C[C@@H]2CCCC)CC1)c1cccc(OC)c1 | – | 2.51 µM (active) |
| CCOc1ccccc1/C=C(\C#N)C(N)=O | -4.52% [at 11.4 µM] | – |
| NC[C@H]1O[C@H](n2cnc3c(N)ncnc32)C[C@@H]1O | -10.5% [at 11.4 µM] | – |
| CC(C)(C)N1C(=O)[C@H]2[C@@H]3[C@H](O)C=CC(=O)[C@H]3CC[C@H]2C1=O | -16.6% [at 11.4 µM] | – |
| Cc1ccccc1OCCNC(=S)Nc1ccccc1 | – | 12.6 µM (active) |
| CC(=O)NC(Cc1ccc(F)cc1)C(=O)O (configuration not stated) | – | inactive |
| CCn1c(CSCc2ccc(C)cc2)nnc1SCC(=O)NCc1ccccc1 | – | 7.94 µM (active) |
| CCOC(=O)c1c(C(C)(C)C)oc2ccc(O)cc12 | – | inactive |
| COc1ccc(OC)c(C2C(C(=O)Nc3nc4ccccc4s3)=C(C)NC3=C2C(=O)CCC3)c1 (configuration not stated) | – | 2.24 µM (active) |
| C[C@H](O)[C@H](O)[C@@H]1CNc2nc(N)[nH]c(=O)c2N1 | – | inactive |
| CCCCOc1ccc(CNn2c(C)nc3ccccc3c2=O)cc1 | – | 1.58 µM (active) |
| CCC/C=C(\CCC)C(NS(=O)(=O)c1ccc(C(F)(F)F)cc1)c1ccccc1 (configuration not stated) | – | 10 µM (active) |
| COc1ccccc1N1CCN(c2nc3c(C)cccn3c(=O)c2C=O)CC1 | – | 15.8 µM (active) |
